Hit rate of the full screen: of about 39,000 compounds, about 3,300 (8.5%) were called active. Many of the other results were omitted from the sample, so actives are more common in it than they were.
These compounds were tested on HepG2 (assay: cytotoxicity call (relative viability < 0.9)). Conditions: 10 µM.
For COCCNC(=O)C[C@@H]1C[C@@H]2c3cc(NS(C)(=O)=O)ccc3O[C@@H]2[C@@H](CO)O1, the cytotoxicity call was “inactive”.
In the case of C[C@H](CO)N1C[C@H](C)[C@@H](CN(C)S(=O)(=O)c2cccs2)Oc2ccc(NC(=O)CCCN(C)C)cc2C1=O, the cytotoxicity call is reported as “inactive”.
For C[C@@H]1CCCCO[C@H](CN(C)Cc2ccc(C(F)(F)F)cc2)[C@H](C)CN([C@H](C)CO)C(=O)c2cc(NS(=O)(=O)c3ccccc3)ccc2O1, the cytotoxicity call was “inactive”.
With C[C@@H]1CCCCO[C@H](CN(C)C(=O)Nc2ccc(F)cc2)[C@@H](C)CN([C@@H](C)CO)C(=O)c2cc(NS(=O)(=O)c3ccc(F)cc3)ccc2O1 the cytotoxicity call was “active”.
C[C@H]1CN([C@@H](C)CO)C(=O)c2cccc(NS(=O)(=O)c3ccc(F)cc3)c2O[C@H]1CN(C)Cc1ccc(-c2ccccc2)cc1 was tested, and the cytotoxicity call was “inactive”.
CC(C)NC(=O)Nc1ccc2c(c1)CC(=O)N([C@@H](C)CO)C[C@@H](C)[C@H](CN(C)Cc1ccc(Oc3ccccc3)cc1)O2 was tested, and the cytotoxicity call was “inactive”.
C[C@@H]1CN([C@H](C)CO)C(=O)Cc2cc(NC(=O)C3CC3)ccc2O[C@H]1CN(C)Cc1ccc(C(=O)O)cc1 was tested, and the cytotoxicity call was “inactive”.
In the case of CC(C)NC(=O)Nc1cccc2c1O[C@@H](CN(C)C(=O)Nc1ccc3c(c1)OCO3)[C@@H](C)CN([C@@H](C)CO)C2=O, the cytotoxicity call is reported as “inactive”.
In the case of Cc1ccc(C(C)C)c(O)c1, the cytotoxicity call is reported as “inactive”.
For C[C@@H]1CCCCO[C@@H](CN(C)Cc2ccc(Cl)c(Cl)c2)[C@@H](C)CN([C@@H](C)CO)C(=O)c2cc(NC(=O)Nc3ccc(F)cc3)ccc2O1, the cytotoxicity call was “active”.
In the case of C[C@H]1CN([C@@H](C)CO)C(=O)c2cc(NC(=O)Nc3ccc(C(F)(F)F)cc3)ccc2O[C@@H]1CN(C)Cc1ccc2c(c1)OCO2, the cytotoxicity call is reported as “active”.
With C[C@@H]1CN([C@H](C)CO)C(=O)c2cccc(NC(=O)c3ccncc3)c2O[C@H]1CN(C)Cc1ccncc1 the cytotoxicity call was “inactive”.
For CC(C)NC(=O)N(C)C[C@@H]1Oc2ccc(NC(=O)Cc3ccccc3)cc2CC(=O)N([C@@H](C)CO)C[C@@H]1C, the cytotoxicity call was “inactive”.
With C[C@H]1CN([C@@H](C)CO)C(=O)c2cc(NC(=O)Nc3ccc4c(c3)OCO4)ccc2O[C@@H]1CN(C)Cc1ccc(C(F)(F)F)cc1 the cytotoxicity call was “inactive”.
For C[C@@H]1CCCCO[C@H](CN(C)Cc2ccncc2)[C@@H](C)CN([C@H](C)CO)C(=O)c2cc(NC(=O)C3CCCCC3)ccc2O1, the cytotoxicity call was “inactive”.
In the case of O=C1C(CCS(=O)c2ccccc2)C(=O)N(c2ccccc2)N1c1ccccc1 (configuration not stated), the cytotoxicity call is reported as “inactive”.
With C[C@@H]1CCCCO[C@H](CN(C)Cc2ccc(C(=O)O)cc2)[C@H](C)CN([C@H](C)CO)C(=O)c2cc(NS(=O)(=O)c3cccs3)ccc2O1 the cytotoxicity call was “inactive”.
For COC(=O)c1[nH]c(C(=O)OC)c(O)c1O, the cytotoxicity call was “inactive”.
In the case of Cc1ccc(S(=O)(=O)N2C[C@@H](O)COC[C@@H]3O[C@@H](CC(=O)N[C@@H]4CCN(Cc5ccccc5)C4)CC[C@H]32)cc1, the cytotoxicity call is reported as “inactive”.
In the case of C[C@@H]1CN([C@@H](C)CO)C(=O)c2cc(NC(=O)CCN3CCOCC3)ccc2O[C@@H]1CN(C)C(=O)Nc1ccc2c(c1)OCO2, the cytotoxicity call is reported as “active”.
COc1ccc(CN(C)C[C@H]2Oc3ccc(NC(=O)Nc4cccc5ccccc45)cc3C(=O)N([C@H](C)CO)C[C@@H]2C)cc1 was tested, and the cytotoxicity call was “inactive”.
In the case of C[C@@H]1CN([C@H](C)CO)C(=O)c2cc(NC(=O)C3CCCCC3)ccc2O[C@@H](C)CCCCO[C@H]1CN(C)S(=O)(=O)c1ccc(F)cc1, the cytotoxicity call is reported as “inactive”.
With C[C@H](CO)N1C[C@H](C)[C@H](CN(C)Cc2ccc(Cl)c(Cl)c2)Oc2ccc(NC(=O)C3CCCCC3)cc2CC1=O the cytotoxicity call was “inactive”.
With COc1ccc(C(=O)NCC#N)cc1 the cytotoxicity call was “inactive”.
In the case of [N-]=[N+]=NCc1ccccc1C[C@]1(C(=O)NC[C@@H](O)CO)N=C(c2ccc(OCCCO)cc2)O[C@H]1c1ccccc1, the cytotoxicity call is reported as “inactive”.
With Cn1cnc(S(=O)(=O)N2CC[C@H](O)[C@@H]2Cc2cnn(C)c2)c1 the cytotoxicity call was “inactive”.
Cc1noc(C)c1NC(=O)N(C)C[C@@H]1OCCCC[C@@H](C)Oc2ccc(NC(=O)NC3CCCCC3)cc2C(=O)N([C@H](C)CO)C[C@H]1C was tested, and the cytotoxicity call was “inactive”.
For O=C1CN(S(=O)(=O)Cc2ccccc2)C[C@H]2[C@@H](c3ccc(C#Cc4cccc(F)c4)cc3)[C@H](CO)N12, the cytotoxicity call was “active”.
With C[C@@H]1CN([C@@H](C)CO)C(=O)Cc2cc(NC(=O)Nc3ccc(F)cc3)ccc2O[C@H]1CN(C)CC1CCCCC1 the cytotoxicity call was “inactive”.
In the case of C[C@H]1CN([C@@H](C)CO)C(=O)c2cccc(NC(=O)Nc3ccccc3)c2O[C@@H]1CN(C)C(=O)Nc1ccc(C(F)(F)F)cc1, the cytotoxicity call is reported as “inactive”.
NC(=S)c1ccc(-n2cncn2)nc1 was tested, and the cytotoxicity call was “inactive”.
For C[C@@H]1CN([C@H](C)CO)C(=O)c2cc(NC(=O)Nc3ccc4c(c3)OCO4)ccc2O[C@H]1CN(C)Cc1ccc(Oc2ccccc2)cc1, the cytotoxicity call was “inactive”.
In the case of CCN1CCC(N(C)S(=O)(=O)c2cn(C)c(=O)n(C)c2=O)CC1, the cytotoxicity call is reported as “inactive”.
Cc1noc(C)c1S(=O)(=O)Nc1ccc2c(c1)C(=O)N([C@@H](C)CO)C[C@H](C)[C@H](CN(C)S(=O)(=O)c1ccc(Cl)cc1)O2 was tested, and the cytotoxicity call was “inactive”.
COc1ccc(C(=O)Nc2cccc(CN3C(=O)[C@@]4(O[C@@H](CC(=O)N5Cc6ccccc6C[C@H]5CO)[C@H]([Si](C)(C)c5ccc(OC)cc5)[C@H]4C)c4ccccc43)c2)cc1 was tested, and the cytotoxicity call was “active”.
With COc1ccc2c3c([nH]c2c1)[C@H](CO)N(C[C@]13CN(C1)S(=O)(=O)c1cccs1)C(=O)c1ccccc1 the cytotoxicity call was “inactive”.
CCN(CC)CCOc1ccc(Nc2ncc3cc(-c4c(Cl)cccc4Cl)c(=O)n(C)c3n2)cc1 was tested, and the cytotoxicity call was “active”.
In the case of Cc1ccc(Cc2nc(-c3ccc(Cl)cc3)cs2)cc1, the cytotoxicity call is reported as “active”.
C[C@@H]1CN([C@H](C)CO)C(=O)c2ccccc2-c2ccccc2CO[C@@H]1CN(C)S(=O)(=O)c1ccc(C(F)(F)F)cc1 was tested, and the cytotoxicity call was “inactive”.
For Nc1nccs1, the cytotoxicity call was “inactive”.
C[C@H]1CN([C@@H](C)CO)S(=O)(=O)c2ccc(C#CCN(C)C)cc2O[C@@H]1CN(C)Cc1ccc(F)cc1 was tested, and the cytotoxicity call was “inactive”.
C[C@@H]1CCCCO[C@H](CN(C)Cc2ccc(C(=O)Nc3ccccc3N)cc2)[C@@H](C)CN([C@H](C)CO)C(=O)c2cc(NS(=O)(=O)c3cccs3)ccc2O1 was tested, and the cytotoxicity call was “inactive”.
O=c1[nH]c(=O)c2ccccc2[nH]1 was tested, and the cytotoxicity call was “inactive”.
With CC(=O)N[C@@H](Cc1cccc(F)c1)C(=O)O the cytotoxicity call was “inactive”.
Cc1noc(C)c1S(=O)(=O)Nc1ccc2c(c1)C(=O)N([C@@H](C)CO)C[C@@H](C)[C@@H](CN(C)C(=O)Nc1ccc(C(F)(F)F)cc1)OCCCC[C@H](C)O2 was tested, and the cytotoxicity call was “inactive”.
For C[C@H]1CN([C@@H](C)CO)C(=O)Cc2cc(NC(=O)Cc3ccccc3)ccc2O[C@@H]1CN(C)Cc1ccc(C(F)(F)F)cc1, the cytotoxicity call was “inactive”.
With C[C@@H]1CN([C@@H](C)CO)C(=O)c2cc(NC(=O)Nc3cccc4ccccc34)ccc2O[C@H]1CN(C)Cc1ccc(-c2ccccc2)cc1 the cytotoxicity call was “inactive”.
For C[C@@H]1CCCCO[C@@H](CN(C)C(=O)Nc2ccccc2)[C@H](C)CN([C@@H](C)CO)C(=O)c2cc(NS(=O)(=O)c3ccc(Cl)cc3)ccc2O1, the cytotoxicity call was “inactive”.
For CN1CCN(C(=O)C[C@H]2CC[C@H]3[C@@H](COC[C@H](O)CN3Cc3ccc(Oc4ccccc4)cc3)O2)CC1, the cytotoxicity call was “inactive”.
For COCCNC(=O)C[C@H]1C[C@@H]2c3cc(NS(C)(=O)=O)ccc3O[C@@H]2[C@@H](CO)O1, the cytotoxicity call was “inactive”.
In the case of CC(C)N1C[C@H](CNCc2ccc(Oc3ccccc3)cc2)Oc2c(NC(=O)c3ccncc3)cccc2C1=O, the cytotoxicity call is reported as “inactive”.
In the case of Cc1c(C(=O)Nc2ccc(Oc3ccnc4cc(OCC(C)(C)O)ccc34)c(F)c2)c(=O)n(-c2ccccc2)n1C, the cytotoxicity call is reported as “inactive”.
Cc1csc(-c2nnc(Nc3ccc(Oc4ncccc4-c4ccnc(N)n4)cc3)c3ccccc23)c1 was tested, and the cytotoxicity call was “active”.
In the case of C[C@H](CO)N1C[C@H](C)[C@@H](CN(C)C(=O)C2CCCCC2)Oc2cc(C#Cc3ccncc3)ccc2S1(=O)=O, the cytotoxicity call is reported as “active”.
For C[C@@H]1CN([C@@H](C)CO)C(=O)Cc2cc(NC(=O)Nc3ccc(C(F)(F)F)cc3)ccc2O[C@@H]1CN(C)C(=O)Nc1ccc(F)cc1, the cytotoxicity call was “active”.
With C[C@@H]1CN([C@@H](C)CO)C(=O)Cc2cc(NC(=O)Nc3cccc4ccccc34)ccc2O[C@@H]1CN(C)C(=O)Nc1cccc2ccccc12 the cytotoxicity call was “inactive”.
In the case of COc1ccc(NC(=O)N(C)C[C@H]2OCCCC[C@H](C)Oc3ccc(NC(=O)CCC(F)(F)F)cc3C(=O)N([C@@H](C)CO)C[C@@H]2C)cc1, the cytotoxicity call is reported as “inactive”.
COc1ccc(NC(=O)N(C)C[C@@H]2Oc3ccc(NC(=O)C4CC4)cc3CC(=O)N([C@@H](C)CO)C[C@H]2C)cc1 was tested, and the cytotoxicity call was “inactive”.
With C[C@@H]1CN([C@H](C)CO)C(=O)c2cc(NC(=O)c3ccccc3)ccc2O[C@@H](C)CCCCO[C@H]1CN(C)C(=O)Nc1ccc(C(F)(F)F)cc1 the cytotoxicity call was “inactive”.
For COc1ccc(NC(=O)Nc2cccc3c2O[C@H](CN(C)Cc2ccc(-c4ccccc4)cc2)[C@@H](C)CN([C@@H](C)CO)C3=O)cc1, the cytotoxicity call was “active”.
In the case of C[C@@H]1CN([C@@H](C)CO)C(=O)c2cc(NC(=O)Nc3cccc4ccccc34)ccc2O[C@@H]1CN(C)Cc1ccc(Oc2ccccc2)cc1, the cytotoxicity call is reported as “active”.
In the case of COCC#Cc1cnc2c(c1)C(=O)N([C@@H](C)CO)C[C@H](C)[C@H](CN(C)C(C)=O)O2, the cytotoxicity call is reported as “inactive”.
In the case of CC1(C)OC2CC3C4CC(F)C5=CC(=O)C=CC5(C)C4(F)C(O)CC3(C)C2(C(=O)CO)O1 (configuration not stated), the cytotoxicity call is reported as “inactive”.
In the case of C[C@H]1CCCCO[C@H](CN(C)C)[C@@H](C)CN([C@@H](C)CO)C(=O)c2cc(NC(=O)Nc3ccc(C(F)(F)F)cc3)ccc2O1, the cytotoxicity call is reported as “inactive”.
For COc1ccc(NC(=O)Nc2ccc3c(c2)C(=O)N([C@@H](C)CO)C[C@@H](C)[C@@H](CN(C)S(C)(=O)=O)O3)cc1, the cytotoxicity call was “inactive”.
C[C@@H]1CCCCO[C@@H](CN(C)Cc2ccc(C(=O)O)cc2)[C@H](C)CN([C@H](C)CO)C(=O)c2cc(NC(=O)Nc3ccc4c(c3)OCO4)ccc2O1 was tested, and the cytotoxicity call was “inactive”.
COc1ccc(NC(=O)Nc2ccc3c(c2)[C@@H]2C[C@@H](CC(=O)NCc4ccccn4)O[C@H](CO)[C@@H]2O3)cc1 was tested, and the cytotoxicity call was “inactive”.

Source: the antibiotic and cytotoxicity screens of Wong et al. (2023)
